# Laboratory results reported in ChEMBL document CHEMBL1961873, “Compounds: GSK PKIS; Assays: Nanosyn kinase panel” (2012).
# Biological target: Cyclin-dependent kinase 5 (Homo sapiens) (UniProt Q00535)
# Conditions: at 0.1 µM
# Cyclin-dependent kinase 5 (Homo sapiens), sequence (Q00535 whole entry, looked up): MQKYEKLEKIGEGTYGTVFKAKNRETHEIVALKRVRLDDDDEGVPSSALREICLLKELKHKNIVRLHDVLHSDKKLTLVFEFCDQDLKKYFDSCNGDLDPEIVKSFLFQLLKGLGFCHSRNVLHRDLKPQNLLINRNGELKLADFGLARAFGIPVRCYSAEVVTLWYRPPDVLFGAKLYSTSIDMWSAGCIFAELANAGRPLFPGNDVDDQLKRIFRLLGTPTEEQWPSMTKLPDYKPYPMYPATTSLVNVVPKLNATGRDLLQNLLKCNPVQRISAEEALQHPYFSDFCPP
row,SMILES,inhibition [%]
1,CCCN(CCS(C)(=O)=O)Cc1ccc(-c2ccc3ncnc(Nc4ccc(OCc5cccc(F)c5)c(Cl)c4)c3c2)o1,2.08
2,CCn1c(-c2nonc2N)nc2c(C#CC(C)(C)O)nc(OC[C@H](N)c3ccccc3)cc21,1.23
3,COc1cccc(-c2c[nH]c3c(N/N=C/c4ccncc4)ncnc23)c1,38.8
4,c1cc(-c2cnn3nc(N4CCOCC4)ccc23)nc(NC2CC2)n1,2.71
5,CN(C)CCOc1ccc(-c2nc(-c3ccncc3)c(-c3ccc4c(c3)CC/C4=N\O)[nH]2)cc1,2.41
6,CCc1nn2ncccc2c1-c1ccnc(NC2CC2)n1,0.79
7,Clc1ccc(-c2nn3ncccc3c2-c2ccnc(Nc3ccccc3)n2)cc1,0.66
8,COc1cc(/C=N/Nc2ncnc3[nH]ncc23)ccc1O,2.93
9,NS(=O)(=O)c1ccc(Nc2ncc(-c3ccccc3)o2)cc1,23.8
10,COc1ccc2[nH]c3c4[nH]c5ccc(OC)cc5c4c4c(c3c2c1)C(=O)NC4=O,1.11

# Biological target: Cyclin-dependent kinase 5 (Homo sapiens) (UniProt Q00535)
# Conditions: at 1 µM
row,SMILES,inhibition [%]
1,O=C(Nc1n[nH]c2cc(-c3ccc(F)cc3)ccc12)C1CC1,3.03
2,O=S(=O)(CCNCc1ccc(-c2ccc3ncnc(Nc4ccc(OCc5cccc(F)c5)c(Cl)c4)c3c2)o1)c1ccccc1,1.21
3,COc1cc2ncn(-c3cc(OCc4ccccc4C(F)(F)F)c(C(=O)N(C)C)s3)c2cc1OC,-0.22
4,COc1ccc(-c2cc3c(N)ncnc3o2)cc1,5.3
5,Cc1ccc2c(-c3ccnc(Nc4ccccc4)n3)c(-c3ccc(F)cc3)nn2n1,2.21
6,Nc1nc(-c2cccc(Cl)c2)c(-c2ccc3ncccc3n2)s1,0.13
7,CNC(=O)c1cncc(/C=C/c2ccccc2Cl)c1,2
8,COc1ccc2c(-c3ccnc(Nc4cccc(OC(F)(F)F)c4)n3)cnn2n1,36.3
9,CCCN1CCC(c2ccc(Nc3nc(Nc4cc(F)ccc4C(N)=O)c4cc[nH]c4n3)c(OC)c2)CC1,6.47
10,COc1cc2c(cc1Nc1nc(Nc3ccsc3C(N)=O)c3cc[nH]c3n1)N(C(=O)CN(C)C)CCC2(C)C,7.33
11,Fc1ccc(-c2cc(-c3c[nH]nc3-c3ccccn3)ccn2)cc1,-1.54
12,CCNC(=O)O[C@H]1CN[C@H](C#Cc2cc3ncnc(Nc4ccc(OCc5cccc(F)c5)c(Cl)c4)c3s2)C1,1.78
13,c1ccc(COc2ccc(Nc3ncnc4ccc(-c5ccco5)cc34)cc2)cc1,1.53
14,NC(=O)c1sc(-n2cnc3ccc(C(F)(F)F)cc32)cc1OCc1ccccc1Br,-0.71
15,CS(=O)(=O)CCNCc1ccc(-c2ccc3ncnc(Nc4ccc(OCc5ccccc5)c(C(F)(F)F)c4)c3c2)o1,1.58
16,CC(=O)Nc1cccc(C#Cc2cncnc2Nc2ccc(OCc3cccc(F)c3)c(Cl)c2)c1,0.21
17,CCn1c(-c2nonc2N)nc2ccccc21,1.17

row,SMILES,inhibition [%]
1,COc1cccc(-n2ncc3c(N/N=C/c4ccc(F)cc4)ncnc32)c1,32.8
2,CCN1CCC(CC(=O)Nc2n[nH]c3nnc(-c4cccc(F)c4F)cc23)CC1,7.07
3,COc1cc(Nc2nccc(Nc3ccc4c(C)n[nH]c4c3)n2)cc(OC)c1OC,2.36
4,CCn1c(-c2nonc2N)nc2cnc(Oc3cccc(NC(=O)c4ccc(N(C)C)cc4)c3)cc21,1.93
5,COc1ccc(-c2oc3ncnc(N)c3c2-c2ccc(NC(=O)Nc3cc(C(F)(F)F)ccc3F)cc2)cc1,4.32
6,CCN(CC)S(=O)(=O)c1ccc(OC)c(Nc2ncc(-c3ccccc3)o2)c1,2.21
7,Fc1ccc(-c2nn3ncccc3c2-c2ccnc(Nc3ccc4c(c3)OCCO4)n2)cc1,0.21
8,CCCN(CCS(C)(=O)=O)Cc1ccc(-c2ccc3ncnc(Nc4ccc(OCc5cccc(F)c5)c(Cl)c4)c3c2)o1,6.83
9,CCn1c(-c2nonc2N)nc2c(C#CC(C)(C)O)nc(OC[C@H](N)c3ccccc3)cc21,3.05
10,COc1cccc(-c2c[nH]c3c(N/N=C/c4ccncc4)ncnc23)c1,73.1
11,c1cc(-c2cnn3nc(N4CCOCC4)ccc23)nc(NC2CC2)n1,23.3
12,CN(C)CCOc1ccc(-c2nc(-c3ccncc3)c(-c3ccc4c(c3)CC/C4=N\O)[nH]2)cc1,5.88
13,CCc1nn2ncccc2c1-c1ccnc(NC2CC2)n1,6.84
14,Clc1ccc(-c2nn3ncccc3c2-c2ccnc(Nc3ccccc3)n2)cc1,1.41
15,COc1cc(/C=N/Nc2ncnc3[nH]ncc23)ccc1O,16.3
16,NS(=O)(=O)c1ccc(Nc2ncc(-c3ccccc3)o2)cc1,70.3
17,COc1ccc2[nH]c3c4[nH]c5ccc(OC)cc5c4c4c(c3c2c1)C(=O)NC4=O,2.57

# Biological target: Cyclin-dependent kinase 6 (Homo sapiens) (UniProt Q00534);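 note: mean percent inhibition of CDK6 complexed with cyclin D3, from the GSK PKIS kinase inhibitor screen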
# Conditions: at 0.1 µM
# Cyclin-dependent kinase 6 (Homo sapiens), sequence (Q00534 whole entry): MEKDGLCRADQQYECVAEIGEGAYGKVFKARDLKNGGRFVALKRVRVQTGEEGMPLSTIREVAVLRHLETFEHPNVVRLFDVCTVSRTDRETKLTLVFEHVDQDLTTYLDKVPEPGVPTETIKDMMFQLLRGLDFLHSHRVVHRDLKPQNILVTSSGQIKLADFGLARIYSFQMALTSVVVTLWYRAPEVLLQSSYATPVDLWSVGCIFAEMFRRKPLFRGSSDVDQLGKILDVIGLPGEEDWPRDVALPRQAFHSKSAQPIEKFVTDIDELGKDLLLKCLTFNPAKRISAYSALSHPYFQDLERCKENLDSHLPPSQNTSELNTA
row,SMILES,inhibition [%]
1,O=C(Nc1n[nH]c2cc(-c3ccc(F)cc3)ccc12)C1CC1,-1.47
2,O=S(=O)(CCNCc1ccc(-c2ccc3ncnc(Nc4ccc(OCc5cccc(F)c5)c(Cl)c4)c3c2)o1)c1ccccc1,0.74
3,COc1cc2ncn(-c3cc(OCc4ccccc4C(F)(F)F)c(C(=O)N(C)C)s3)c2cc1OC,-1.98
4,COc1ccc(-c2cc3c(N)ncnc3o2)cc1,-1.4
5,Cc1ccc2c(-c3ccnc(Nc4ccccc4)n3)c(-c3ccc(F)cc3)nn2n1,3.66
6,Nc1nc(-c2cccc(Cl)c2)c(-c2ccc3ncccc3n2)s1,-7.38
7,CNC(=O)c1cncc(/C=C/c2ccccc2Cl)c1,2.81
8,COc1ccc2c(-c3ccnc(Nc4cccc(OC(F)(F)F)c4)n3)cnn2n1,9.65
9,CCCN1CCC(c2ccc(Nc3nc(Nc4cc(F)ccc4C(N)=O)c4cc[nH]c4n3)c(OC)c2)CC1,4.48
10,COc1cc2c(cc1Nc1nc(Nc3ccsc3C(N)=O)c3cc[nH]c3n1)N(C(=O)CN(C)C)CCC2(C)C,1.59
11,Fc1ccc(-c2cc(-c3c[nH]nc3-c3ccccn3)ccn2)cc1,-0.57
12,CCNC(=O)O[C@H]1CN[C@H](C#Cc2cc3ncnc(Nc4ccc(OCc5cccc(F)c5)c(Cl)c4)c3s2)C1,9.65
13,c1ccc(COc2ccc(Nc3ncnc4ccc(-c5ccco5)cc34)cc2)cc1,-2.29
14,NC(=O)c1sc(-n2cnc3ccc(C(F)(F)F)cc32)cc1OCc1ccccc1Br,-0.29
15,CS(=O)(=O)CCNCc1ccc(-c2ccc3ncnc(Nc4ccc(OCc5ccccc5)c(C(F)(F)F)c4)c3c2)o1,-1.88
16,CC(=O)Nc1cccc(C#Cc2cncnc2Nc2ccc(OCc3cccc(F)c3)c(Cl)c2)c1,-0.8
17,CCn1c(-c2nonc2N)nc2ccccc21,1.48

row,SMILES,inhibition [%]
1,COc1cccc(-n2ncc3c(N/N=C/c4ccc(F)cc4)ncnc32)c1,7.13
2,CCN1CCC(CC(=O)Nc2n[nH]c3nnc(-c4cccc(F)c4F)cc23)CC1,-1.17
3,COc1cc(Nc2nccc(Nc3ccc4c(C)n[nH]c4c3)n2)cc(OC)c1OC,1.52
4,CCn1c(-c2nonc2N)nc2cnc(Oc3cccc(NC(=O)c4ccc(N(C)C)cc4)c3)cc21,-1.64
5,COc1ccc(-c2oc3ncnc(N)c3c2-c2ccc(NC(=O)Nc3cc(C(F)(F)F)ccc3F)cc2)cc1,3.24
6,CCN(CC)S(=O)(=O)c1ccc(OC)c(Nc2ncc(-c3ccccc3)o2)c1,5.19
7,Fc1ccc(-c2nn3ncccc3c2-c2ccnc(Nc3ccc4c(c3)OCCO4)n2)cc1,-2.15
8,CCCN(CCS(C)(=O)=O)Cc1ccc(-c2ccc3ncnc(Nc4ccc(OCc5cccc(F)c5)c(Cl)c4)c3c2)o1,1.99
9,CCn1c(-c2nonc2N)nc2c(C#CC(C)(C)O)nc(OC[C@H](N)c3ccccc3)cc21,-3.58
10,COc1cccc(-c2c[nH]c3c(N/N=C/c4ccncc4)ncnc23)c1,12.2
11,c1cc(-c2cnn3nc(N4CCOCC4)ccc23)nc(NC2CC2)n1,11.8
12,CN(C)CCOc1ccc(-c2nc(-c3ccncc3)c(-c3ccc4c(c3)CC/C4=N\O)[nH]2)cc1,7.36
13,CCc1nn2ncccc2c1-c1ccnc(NC2CC2)n1,0.16
14,Clc1ccc(-c2nn3ncccc3c2-c2ccnc(Nc3ccccc3)n2)cc1,1.16
15,COc1cc(/C=N/Nc2ncnc3[nH]ncc23)ccc1O,10.4
16,NS(=O)(=O)c1ccc(Nc2ncc(-c3ccccc3)o2)cc1,13.1
17,COc1ccc2[nH]c3c4[nH]c5ccc(OC)cc5c4c4c(c3c2c1)C(=O)NC4=O,2.91
